A short description of this test: beta-lactam sensitization of Mtb H37Rv, H37Rv (AID 434955).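 Further: growth measured after seven days incubation then overnight dye step; 0% = bacteria only wells and 100% = bacteria with antibiotic.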 The following applies: M. tuberculosis H37Rv growth with meropenem, percent inhibition, at 25 µM.
Where [1] appears, read: measured here: primary screen without meropenem.

Among all 330,000 compounds or so, about 880 (0.27%) were called active. Inconclusive results (about 1%) are left out. How the calls were made is not given here. A selection follows.

On to `COCCNC(=O)C(c1ccc(O)cc1)N(C(=O)CCC(=O)Nc1nccs1)c1ccc(C)cc1` (stereo not drawn), for which the inhibition runs as follows: (stronger effect = higher value) -3.29% (inactive); under setting [1], -1.6%.

As for `O=C(Cn1cnc2c(cnn2-c2ccc(F)cc2)c1=O)NCCc1ccccc1`, the inhibition by setting is: (stronger effect = higher value) 8.42% (inactive); under setting [1], 5.1%.

As for `CCOC(=O)C1CCN(C(=O)Cc2c(C(=O)O)[nH]c3ccccc23)CC1`, the inhibition by setting is: (stronger effect = higher value) 11.4% (inactive); under setting [1], 8.1%.

In the case of `COCc1cc(C)nc2sc3c(=O)n(-c4cccc5ccccc45)nnc3c12`, the inhibition is 41.4% (inactive) (stronger effect = higher value) and -9.11% under setting [1].

For `CN(c1ccccc1)S(=O)(=O)c1cccc(C(=O)NNC(=O)c2ccncc2)c1`, the inhibition reads like this: (stronger effect = higher value) -14.5% (inactive); under setting [1], 10.4%.

Take `COc1ccccc1C(=O)N/C(=C/c1ccco1)C(=O)Nc1ccc(C(=O)O)cc1`: the inhibition is 5.03% (inactive) (stronger effect = higher value) and 3.35% under setting [1].

For `CCOC(=O)C(=O)C1C(=O)Nc2ccccc21` (stereo not drawn), the inhibition runs as follows: (stronger effect = higher value) 5.13% (inactive); under setting [1], 3%.

Regarding `COc1cc(NS(=O)(=O)c2ccc(NC(=O)c3ccc(S(=O)(=O)N4CCCCC4)cc3)cc2)ncn1`, the inhibition is -5.84% (inactive) (stronger effect = higher value) and -4.25% under setting [1].

As for `Cc1ccc(C(=O)N2CCC(n3nccc3NC(=O)Nc3cccc(F)c3)CC2)cn1`, the inhibition is, setting by setting: (stronger effect = higher value) -9.41% (inactive); under setting [1], -4.97%.

As to `COc1ccccc1N(C(=O)Cn1nnc2ccccc21)C(C(=O)NCc1ccco1)c1ccc(C)o1` (stereo not drawn), the inhibition (stronger effect = higher value) was -4.29% (inactive) and the inhibition under setting [1] was -5.41%.

Consider `CCN(Cc1nc2ccccc2c(=O)[nH]1)Cc1cc(=O)oc2cc(C)c(C)cc12`, for which the inhibition is, setting by setting: (stronger effect = higher value) 1.77% (inactive); under setting [1], -4.21%.

In the case of `COc1cccc(N2CC(NC(=O)c3ccc4ccccc4c3)CC2=O)c1` (stereo not drawn), the inhibition is, setting by setting: (stronger effect = higher value) -3.62% (inactive); under setting [1], 10.2%.

For the molecule `O=C(CC1OC(=O)c2ccccc21)NC1CCCCC1` (stereo not drawn), the inhibition reads like this: (stronger effect = higher value) 2.15% (inactive); under setting [1], 2.66%.

Consider `COc1ccccc1CCCNC(=O)C1CCC(=O)N(CCN2CCOCC2)C1` (stereo not drawn), for which the inhibition by setting is: (stronger effect = higher value) 1.01% (inactive); under setting [1], -9.27%.

For the molecule `Cc1cc(C)c2nc3nc(C)cc(C)c3c(N)c2c1`, the inhibition is, setting by setting: (stronger effect = higher value) 6.08% (inactive); under setting [1], 4.53%.

As to `CCC(C)N(C(=O)COC(=O)c1nc(Cl)ccc1Cl)C1CCS(=O)(=O)C1` (stereo not drawn), the inhibition reads like this: (stronger effect = higher value) -10.3% (inactive); under setting [1], -10.3%.

For the molecule `CCn1c(CNC(=O)c2ccco2)nnc1SCC(=O)Nc1cccc(F)c1`, the inhibition by setting is: (stronger effect = higher value) -8.4% (inactive); under setting [1], -1.57%.

Consider `O=c1cc(CN2CCN(c3cccc(Cl)c3)CC2)c2cc3c(cc2o1)CCCC3`, for which the inhibition (stronger effect = higher value) is -11.5% (inactive) and the inhibition under setting [1] turned out to be 1.9%.

In the case of `COc1ccc(-c2ccc(OC(=O)NC3CCS(=O)(=O)C3)cc2)cc1` (stereo not drawn), the inhibition was 87.1% (inactive) (stronger effect = higher value) and 66.5% under setting [1].

With `COCCOC(=O)C1=C(C)NC(=O)NC1c1cc2c(cc1Br)OCO2` (stereo not drawn), the inhibition by setting is: (stronger effect = higher value) -3.19% (inactive); under setting [1], 0.53%.

As for `Cc1ccc(C(=O)N2CCN(S(=O)(=O)N3CCOCC3)CC2)cc1`, the inhibition (stronger effect = higher value) is -7.62% (inactive) and the inhibition under setting [1] is -3.45%.

Regarding `CC(C)Cc1ccc(S(=O)(=O)N2CCN(C(=O)c3ccco3)CC2)cc1`, the inhibition is, setting by setting: (stronger effect = higher value) 1.6% (inactive); under setting [1], -4.13%.

For the molecule `C/C(=N/O)c1ccc(N2C(=O)C3C4C=CC(C3C2=O)C2C3C(=O)N(c5ccc(/C(C)=N/O)cc5)C(=O)C3C42)cc1` (stereo not drawn), the inhibition runs as follows: (stronger effect = higher value) -4.77% (inactive); under setting [1], -7.58%.

Regarding `Cc1ccc(S(=O)(=O)N(CC(O)CN2C(=O)NC(C)(C)C2=O)c2cccc([N+](=O)[O-])c2)cc1` (stereo not drawn), the inhibition reads like this: (stronger effect = higher value) 16.4% (inactive); under setting [1], 4.68%.

In the case of `CC/S(CC1CC1(Cl)Cl)=N\S(=O)(=O)c1ccc(C)cc1` (stereo not drawn), the inhibition reads like this: (stronger effect = higher value) -10.6% (inactive); under setting [1], -11.9%.

With `CCOc1cc(NC(=O)CCl)c(OCC)cc1NC(C)=O`, the inhibition is, setting by setting: (stronger effect = higher value) 90.5% (inactive); under setting [1], 98.2%.

On to `CC(C)CCOc1ccc(C(=O)C[N+]2(C)CCOCC2)cc1`, for which the inhibition is -6.59% (inactive) (stronger effect = higher value) and 4.15% under setting [1].

In the case of `COC(=O)C(C)N=Cc1ccccc1` (stereo not drawn), the inhibition is -4.31% (inactive) (stronger effect = higher value) and 0.46% under setting [1].

For `O=C(C1CC(=O)N(C2CCCCC2)C1)N1CCN(c2ccccc2)CC1` (stereo not drawn), the inhibition is, setting by setting: (stronger effect = higher value) 0.44% (inactive); under setting [1], 1.29%.

On to `O=[N+]([O-])c1c(NCCO)cc(Sc2nc3ccccc3s2)c2nonc12`, for which the inhibition by setting is: (stronger effect = higher value) 95.6% (inactive); under setting [1], 96%.

Regarding `O=C(NCc1ccc2c(c1)OCO2)c1cc([N+](=O)[O-])ccc1N1CCOCC1`, the inhibition was -1.78% (inactive) (stronger effect = higher value) and -2.18% under setting [1].

On to `COc1ccc(NC(=O)COc2ccc(C(=O)c3ccc(F)cc3)cc2)cc1S(N)(=O)=O`, for which the inhibition (stronger effect = higher value) was 7.84% (inactive) and the inhibition under setting [1] was 10.7%.

Regarding `N#Cc1ccc(COC(=O)Cn2nnc(-c3ccccc3)n2)cc1`, the inhibition by setting is: (stronger effect = higher value) 2.69% (inactive); under setting [1], 0.73%.

As for `O=C(COC(=O)Cc1ccccc1F)NNC(=O)c1ccc(Cl)cc1`, the inhibition runs as follows: (stronger effect = higher value) -6.06% (inactive); under setting [1], 20.8%.

`CC(=O)Nc1ccc(NC(=O)CSc2nnnn2-c2ccccc2F)cc1`: the inhibition was -2.11% (inactive) (stronger effect = higher value) and -2.67% under setting [1].

Consider `CC(C)c1nc(CNC(=O)CC2C(=O)NCCN2Cc2ccoc2)cs1` (stereo not drawn), for which the inhibition was -7.57% (inactive) (stronger effect = higher value) and -8.36% under setting [1].

With `O=C(CC1SC(=Nc2ccccc2F)N(CCN2CCOCC2)C1=O)Nc1ccc(F)cc1F` (stereo not drawn), the inhibition (stronger effect = higher value) was 3.51% (inactive) and the inhibition under setting [1] worked out at 2.75%.

Consider `CCc1ccc(-c2cc3c(=O)n(CC(=O)NCCCN4CCN(Cc5ccccc5)CC4)nc(C)n3n2)cc1`, for which the inhibition (stronger effect = higher value) is 99.7% (inactive) and the inhibition under setting [1] amounted to 99.5%.

For `CO/N=C(/CS(=O)(=O)c1ccc(Br)cc1)c1ccc(OC)cc1`, the inhibition by setting is: (stronger effect = higher value) -4.01% (inactive); under setting [1], -5.94%.

A word on the inhibition: it is the drop in the measured response relative to a control, in per cent.

The values above are taken from PubChem BioAssay AID434955 (Southern Research Specialized Biocontainment Screening …, 2010).
